# Laboratory results taken from PubChem BioAssay (EPA / NIEHS).
# Inconclusive results are not listed. Calls of active or inactive are those of the source. How the source made its calls, unless noted: active means hit-call score of the fitted dose curve at least 0.9, where 1 is the maximum; inactive means score below 0.9.
# How the values were obtained:
# [1] = biological target: Paired box protein Pax-6 (Homo sapiens) (UniProt P26367); assay: ATG_Pax6_CIS: Attagene CIS-FACTORIAL HepG2 Assay for human Paired Box 6 (PAX6) (AID 2282956); settings: HepG2 CIS-FACTORIAL PAX6 reporter transcription, RNA readout; actives raise or lower the signal
# In short: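 Multiplexed cis-reporter HepG2 system; 24 h treatment; reporter mRNA read by RT-PCR/CE fluorescence; bidirectional fit vs DMSO.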
# [2] = ATG_PXRE_CIS: Attagene CIS-FACTORIAL HepG2 Assay for human Pregnane X Receptor Element (PXRE) (AID 2282957); settings: HepG2 Attagene CIS-FACTORIAL PXRE reporter, mRNA; actives raise or lower the signal
# In short: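 HepG2 cells transiently transfected with cis-regulated multiple reporter transcription units; endogenous factor activity measured as reporter mRNA 24 h after dosing. RT-PCR, fluorescent primer extension, HpaI digestion, capillary electrophoresis; bidirectional fit versus DMSO baseline.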
# [3] = ATG_PPRE_CIS: Attagene CIS-FACTORIAL HepG2 Assay for human Peroxisome Proliferator-activated Response Element (PPRE) (AID 2282958); settings: HepG2 PPRE cis-element reporter, Attagene transcription factor profiling; actives raise or lower the signal
# In short: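 Transcript-level reporter induction in transfected HepG2 cells after 24 h chemical exposure, quantified by fluorescence from RT-PCR products separated by capillary electrophoresis.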
# [4] = ATG_RORE_CIS: Attagene CIS-FACTORIAL HepG2 Assay for human RAR-related Orphan Receptor Element (RORE) (AID 2282959); settings: HepG2 Attagene cis-factorial RORE reporter, mRNA; actives raise or lower the signal
# In short: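 Multiplexed reporter assay measuring mRNA induction from a cis promoter element in transiently transfected HepG2 cells after 24 h treatment. Detection via RT-PCR and capillary electrophoresis fluorescence; DMSO serves as baseline.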
# [5] = ATG_Sox_CIS: Attagene CIS-FACTORIAL HepG2 Assay for human SRY-box transcription factor (SOX) (AID 2282960); settings: HepG2 Attagene cis-factorial SOX reporter, mRNA; actives raise or lower the signal
# In short: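 Cells were transfected with reporter constructs under cis-regulatory promoters, then exposed to chemicals for 24 h. Reporter transcripts were quantified by fluorescence after RT-PCR and capillary electrophoresis; activity was fitted in both directions against DMSO.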
# [6] = biological target: Transcription factor Sp1 (Homo sapiens) (UniProt P08047); assay: ATG_Sp1_CIS: Attagene CIS-FACTORIAL HepG2 Assay for human Specificity Protein 1 (Sp1) (AID 2282961); settings: HepG2 Sp1 cis-reporter transcription, actives raise or lower the signal
# In short: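 Measures mRNA induction of an Sp1-linked reporter in HepG2 cells 24 h post-dosing. Multiplexed reporters read by RT-PCR and capillary electrophoresis; DMSO serves as negative control and baseline.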
# [7] = ATG_SREBP_CIS: Attagene CIS-FACTORIAL HepG2 Assay for human Sterol Regulatory Element Binding (SREBP) (AID 2282962); settings: HepG2 Attagene cis-factorial SREBP reporter, mRNA; actives raise or lower the signal
# In short: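 mRNA induction of transfected cis-promoter reporters in HepG2 cells, 24 h post-dose. Detection: RT-PCR with 6-FAM-labelled products, HpaI digest, capillary electrophoresis. DMSO served as negative control and baseline.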
# [8] = biological target: Signal transducer and activator of transcription 3 (Homo sapiens) (UniProt P40763); assay: ATG_STAT3_CIS: Attagene CIS-FACTORIAL HepG2 Assay for human Signal Transducer and Activator of Transcription 3 (STAT3) (AID 2282963); settings: HepG2, Attagene cis-factorial STAT3 reporter transcription; actives raise or lower the signal
# In short: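 Values derive from bidirectional fits relative to DMSO of reporter mRNA levels, measured by RT-PCR with capillary electrophoresis, in HepG2 cells carrying transiently transfected cis-regulated reporter units and exposed 24 h.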
# [9] = ATG_TA_CIS: Attagene CIS-FACTORIAL HepG2 Assay for human TA Basal Promoter (AID 2282964); settings: HepG2 Attagene CIS-factorial TA basal promoter reporter; actives raise or lower the signal
# In short: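 HepG2 cells transiently transfected with multiplexed cis-promoter reporter units, dosed 24 h. Reporter mRNA measured by RT-PCR, 6-FAM labelling, HpaI digestion and capillary electrophoresis; bidirectional fit versus DMSO baseline, serving as background control.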
# [10] = ATG_TCF_b_cat_CIS: Attagene CIS-FACTORIAL HepG2 Assay for human T-Cell-Factor with beta-catenin (TCF/b-cat) (AID 2282965); settings: HepG2 TCF/beta-catenin cis-reporter transcription, actives raise or lower the signal
# In short: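 HepG2, transient MRTU transfection, cis-element-driven reporters (endogenous TFs). 24 h compound exposure. Readout: reporter mRNA by RT-PCR + 6-FAM primer extension, HpaI digest, capillary electrophoresis. Gain/loss fit vs DMSO baseline.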
# [11] = ATG_TAL_CIS: Attagene CIS-FACTORIAL HepG2 Assay for human TAL Basal Promoter (AID 2282966); settings: HepG2 Attagene cis-factorial TAL promoter reporter; actives raise or lower the signal;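 further: background control endpoint measuring basal TAL promoter reporter mRNA not a specific factor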
# In short: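 HepG2 cells were transiently transfected with promoter-driven multiplexed reporter units and dosed for 24 h. Reporter mRNA was measured by RT-PCR with capillary electrophoresis fluorescence; bidirectional fits used DMSO as baseline, serving as a background control.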
# [12] = ATG_TGFb_CIS: Attagene CIS-FACTORIAL HepG2 Assay for human Transforming Growth Factor (TGF) (AID 2282967); settings: HepG2 Attagene CIS TGFb reporter, mRNA transcription; actives raise or lower the signal
# In short: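 HepG2 cells transiently transfected with cis-promoter-driven multiplexed reporter units; 24 h compound exposure. Reporter mRNA measured by RT-PCR, 6-FAM labeling, HpaI digestion and capillary electrophoresis; bidirectional fit versus DMSO baseline.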
# [13] = ATG_VDRE_CIS: Attagene CIS-FACTORIAL HepG2 Assay for human Vitamin D Receptor Element (VDRE) (AID 2282968); settings: HepG2 VDRE cis-reporter transcription, actives raise or lower the signal
# In short: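 Cell-based multiplexed reporter format in human liver HepG2 cells, 24 h post-dose. Fluorescence from capillary electrophoresis of reporter cDNA gives the signal, with DMSO as negative control and baseline.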
# [14] = ATG_M_19_TRANS: Attagene TRANS-FACTORIAL HepG2 Assay for M19 Transcription Factor (Internal Marker) (AID 2282974; active means hit-call score of the fitted dose curve at least 0.9, where 1 is the maximum); settings: HepG2 Attagene TRANS-FACTORIAL M19 internal marker reporter
# In short: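 After transfection of HepG2 with GAL4-UAS-driven reporter constructs, cells are dosed for 24 h. Total RNA is reverse-transcribed, reporter sequences PCR-amplified and labelled, then HpaI-digested and sized by capillary electrophoresis.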
# [15] = ATG_GAL4_TRANS: Attagene TRANS-FACTORIAL HepG2 Assay for GAL4 (Internal Marker) (AID 2282976; active means hit-call score of the fitted dose curve at least 0.9, where 1 is the maximum); settings: HepG2 Attagene TRANS GAL4 internal marker reporter
# In short: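 HepG2 cells transiently transfected with multiplexed GAL4-UAS reporter constructs were dosed for 24 h. Reporter mRNA was measured by RT-PCR, 6-FAM primer extension, HpaI digestion and capillary electrophoresis, and gain of signal was fitted relative to DMSO.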
# [16] = biological target: Nuclear receptor subfamily 1 group I member 3 (Homo sapiens) (UniProt Q14994); assay: ATG_CAR_TRANS: Attagene TRANS-FACTORIAL HepG2 Assay for human Constitutive Androstane Receptor (CAR) (AID 2282969; active means hit-call score of the fitted dose curve at least 0.9, where 1 is the maximum;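 further: activators raise reporter mRNA above DMSO so AC50 marks induction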); settings: HepG2 Attagene TRANS-FACTORIAL CAR reporter
# In short: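 HepG2 cells transiently transfected with GAL4-UAS reporter units; TRANS format reads activity of exogenous chimeric NR-Gal4 protein. After 24 h dosing, reporter mRNA quantified by RT-PCR, 6-FAM labelling and capillary electrophoresis; gain of signal fitted against DMSO.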
# [17] = biological target: Steroid hormone receptor ERR1 (Homo sapiens) (UniProt P11474); assay: ATG_ERRa_TRANS: Attagene TRANS-FACTORIAL HepG2 Assay for human Estrogen-Related Receptor alpha (ERRa) (AID 2282971; active means hit-call score of the fitted dose curve at least 0.9, where 1 is the maximum); settings: HepG2 Attagene TRANS reporter, ERRa transactivation
# In short: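 HepG2 cells transiently transfected with multiplexed GAL4-UAS reporter units reading chimeric ERRa-Gal4 activity; 24 h compound exposure. Reporter mRNA measured by RT-PCR, 6-FAM labelling, HpaI digest and capillary electrophoresis; gain of signal fitted versus DMSO baseline.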
# [18] = biological target: Estrogen-related receptor gamma (Homo sapiens) (UniProt P62508); assay: ATG_ERRg_TRANS: Attagene TRANS-FACTORIAL HepG2 Assay for human Estrogen-Related Receptor gamma (ERRg) (AID 2282977; active means hit-call score of the fitted dose curve at least 0.9, where 1 is the maximum;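 further: hits increase reporter signal over DMSO so potencies reflect activators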); settings: HepG2 Attagene TRANS reporter, ERRg transactivation
# In short: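 Transient HepG2 transfectants, 24 h compound exposure, GAL4-UAS reporter mRNA by RT-PCR/6-FAM labelling/capillary electrophoresis; positive direction vs DMSO.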
# [19] = biological target: X-box-binding protein 1 (Homo sapiens) (UniProt P17861); assay: ATG_Xbp1_CIS: Attagene CIS-FACTORIAL HepG2 Assay for human X-box Binding Protein 1 (XBP1) (AID 2282972); settings: HepG2 XBP1 cis-element reporter, Attagene multiplex; actives raise or lower the signal
# In short: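 Fluorescence-labelled cDNA fragments from reporter transcripts, separated by capillary electrophoresis, give the signal. Source: HepG2 cells transfected with promoter-driven reporter units, harvested 24 h post-dose. DMSO served as reference for bidirectional curve fitting.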
# Sequence of X-box-binding protein 1 (Homo sapiens) (P17861 whole entry, looked up, the tested form may be a part): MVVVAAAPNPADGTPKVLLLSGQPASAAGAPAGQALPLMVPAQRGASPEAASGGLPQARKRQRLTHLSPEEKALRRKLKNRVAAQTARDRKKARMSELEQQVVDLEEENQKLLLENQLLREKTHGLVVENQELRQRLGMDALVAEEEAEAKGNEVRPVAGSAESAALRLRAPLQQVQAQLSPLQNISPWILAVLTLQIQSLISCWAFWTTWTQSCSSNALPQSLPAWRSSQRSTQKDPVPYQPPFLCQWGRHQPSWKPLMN
# Sequence of Paired box protein Pax-6 (Homo sapiens) (P26367 whole entry, looked up): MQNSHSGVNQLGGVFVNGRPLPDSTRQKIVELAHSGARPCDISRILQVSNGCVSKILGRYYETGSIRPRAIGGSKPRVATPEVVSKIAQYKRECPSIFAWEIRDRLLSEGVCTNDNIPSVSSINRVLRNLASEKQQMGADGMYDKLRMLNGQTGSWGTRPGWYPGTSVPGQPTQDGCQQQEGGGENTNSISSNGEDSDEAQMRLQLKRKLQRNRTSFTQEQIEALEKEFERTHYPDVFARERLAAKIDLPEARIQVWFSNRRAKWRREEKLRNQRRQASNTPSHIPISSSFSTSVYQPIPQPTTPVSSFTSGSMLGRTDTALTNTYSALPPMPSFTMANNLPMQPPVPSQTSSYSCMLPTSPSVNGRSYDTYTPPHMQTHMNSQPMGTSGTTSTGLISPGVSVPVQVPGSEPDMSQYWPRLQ
# Sequence of Nuclear receptor subfamily 1 group I member 3 (Homo sapiens) (Q14994 whole entry, looked up, the tested form may be a part): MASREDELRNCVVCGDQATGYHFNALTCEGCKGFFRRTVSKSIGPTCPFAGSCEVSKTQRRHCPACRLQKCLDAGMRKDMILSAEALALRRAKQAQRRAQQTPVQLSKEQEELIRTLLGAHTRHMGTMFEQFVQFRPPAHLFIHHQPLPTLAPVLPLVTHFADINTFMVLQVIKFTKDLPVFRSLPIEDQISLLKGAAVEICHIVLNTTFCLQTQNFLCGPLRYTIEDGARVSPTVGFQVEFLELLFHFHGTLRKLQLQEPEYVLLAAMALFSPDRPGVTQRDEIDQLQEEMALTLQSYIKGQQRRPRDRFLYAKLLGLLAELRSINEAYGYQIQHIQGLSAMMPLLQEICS
# Sequence of Transcription factor Sp1 (Homo sapiens) (P08047 whole entry, looked up): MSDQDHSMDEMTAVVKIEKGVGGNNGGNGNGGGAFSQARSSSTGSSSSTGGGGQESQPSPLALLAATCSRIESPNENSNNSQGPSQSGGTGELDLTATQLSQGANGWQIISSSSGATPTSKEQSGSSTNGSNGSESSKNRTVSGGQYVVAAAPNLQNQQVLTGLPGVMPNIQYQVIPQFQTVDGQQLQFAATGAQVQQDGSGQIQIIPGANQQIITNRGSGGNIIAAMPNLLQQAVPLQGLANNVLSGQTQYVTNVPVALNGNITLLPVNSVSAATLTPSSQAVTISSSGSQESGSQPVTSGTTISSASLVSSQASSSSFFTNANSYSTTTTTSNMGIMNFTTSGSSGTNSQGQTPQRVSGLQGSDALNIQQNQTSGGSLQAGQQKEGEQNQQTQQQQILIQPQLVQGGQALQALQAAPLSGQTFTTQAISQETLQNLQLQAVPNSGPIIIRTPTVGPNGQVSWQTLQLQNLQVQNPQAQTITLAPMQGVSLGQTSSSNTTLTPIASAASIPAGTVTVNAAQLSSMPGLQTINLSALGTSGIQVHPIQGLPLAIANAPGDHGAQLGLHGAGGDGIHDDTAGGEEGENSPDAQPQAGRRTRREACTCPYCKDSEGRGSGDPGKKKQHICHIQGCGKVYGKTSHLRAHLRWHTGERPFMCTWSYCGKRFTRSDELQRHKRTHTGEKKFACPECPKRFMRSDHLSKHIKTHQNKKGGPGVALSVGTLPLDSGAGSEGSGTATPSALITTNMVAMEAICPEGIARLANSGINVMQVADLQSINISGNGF
# Sequence of Signal transducer and activator of transcription 3 (Homo sapiens) (P40763 whole entry, looked up): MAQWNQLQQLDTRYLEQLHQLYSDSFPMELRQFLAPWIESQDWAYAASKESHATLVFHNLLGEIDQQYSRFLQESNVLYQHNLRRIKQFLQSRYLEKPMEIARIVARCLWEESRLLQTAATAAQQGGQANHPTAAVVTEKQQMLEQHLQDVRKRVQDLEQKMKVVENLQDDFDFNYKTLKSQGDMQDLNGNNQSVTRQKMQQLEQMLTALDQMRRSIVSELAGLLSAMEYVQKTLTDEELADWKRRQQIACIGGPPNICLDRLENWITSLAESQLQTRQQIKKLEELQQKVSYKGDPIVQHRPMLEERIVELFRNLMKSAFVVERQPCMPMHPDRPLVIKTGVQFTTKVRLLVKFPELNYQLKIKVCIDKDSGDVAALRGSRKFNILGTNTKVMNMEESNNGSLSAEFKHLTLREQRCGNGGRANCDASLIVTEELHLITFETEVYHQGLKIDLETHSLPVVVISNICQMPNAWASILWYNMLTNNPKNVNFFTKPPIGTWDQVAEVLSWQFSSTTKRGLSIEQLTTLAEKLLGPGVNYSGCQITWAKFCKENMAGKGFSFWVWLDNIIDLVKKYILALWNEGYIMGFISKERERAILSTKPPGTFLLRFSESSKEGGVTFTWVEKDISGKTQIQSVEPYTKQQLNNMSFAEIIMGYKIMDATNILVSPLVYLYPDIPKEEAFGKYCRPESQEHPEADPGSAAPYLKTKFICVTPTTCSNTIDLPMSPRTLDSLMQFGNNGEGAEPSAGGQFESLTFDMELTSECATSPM
# Sequence of Estrogen-related receptor gamma (Homo sapiens) (P62508 whole entry, looked up, the tested form may be a part): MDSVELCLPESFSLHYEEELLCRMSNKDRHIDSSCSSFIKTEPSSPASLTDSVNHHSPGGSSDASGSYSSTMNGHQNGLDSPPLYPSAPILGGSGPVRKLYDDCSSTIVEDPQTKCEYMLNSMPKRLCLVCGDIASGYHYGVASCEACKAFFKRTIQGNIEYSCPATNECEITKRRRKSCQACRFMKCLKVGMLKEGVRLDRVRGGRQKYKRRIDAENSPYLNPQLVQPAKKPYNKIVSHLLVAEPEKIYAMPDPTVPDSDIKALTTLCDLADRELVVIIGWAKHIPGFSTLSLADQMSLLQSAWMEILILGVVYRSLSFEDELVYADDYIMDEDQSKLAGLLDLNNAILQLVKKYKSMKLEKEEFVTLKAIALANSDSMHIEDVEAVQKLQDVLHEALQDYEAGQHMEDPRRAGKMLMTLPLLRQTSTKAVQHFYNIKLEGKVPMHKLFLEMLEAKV
# Sequence of Steroid hormone receptor ERR1 (Homo sapiens) (P11474 whole entry, looked up, the tested form may be a part): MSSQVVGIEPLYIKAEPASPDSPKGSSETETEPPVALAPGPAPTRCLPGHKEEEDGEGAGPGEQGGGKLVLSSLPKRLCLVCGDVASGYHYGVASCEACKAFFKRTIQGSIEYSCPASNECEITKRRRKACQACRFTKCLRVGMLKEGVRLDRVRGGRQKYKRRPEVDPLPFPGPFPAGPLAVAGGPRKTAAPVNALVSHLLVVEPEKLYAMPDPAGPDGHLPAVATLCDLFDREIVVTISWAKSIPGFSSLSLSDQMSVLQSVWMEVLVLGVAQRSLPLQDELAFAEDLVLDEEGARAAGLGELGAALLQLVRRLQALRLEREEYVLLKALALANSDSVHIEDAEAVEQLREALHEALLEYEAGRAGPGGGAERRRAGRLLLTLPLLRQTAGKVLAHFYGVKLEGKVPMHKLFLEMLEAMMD
structure (smiles),measurement,setting,value
CC=CC=CCOC(=O)C(C)C,outcome,[1],inactive
same,AC50,[2],25 µM (active)
same,outcome,[3],inactive
same,outcome,[4],inactive
same,outcome,[5],inactive
same,outcome,[6],inactive
same,outcome,[7],inactive
same,outcome,[8],inactive
same,outcome,[9],inactive
same,outcome,[10],inactive
same,outcome,[11],inactive
same,outcome,[12],inactive
same,outcome,[13],inactive
same,outcome,[14],inactive
same,outcome,[15],inactive
CC(O)C1CCCCC1 (centres undefined),outcome,[1],inactive
same,outcome,[2],inactive
same,outcome,[3],inactive
same,outcome,[4],inactive
same,outcome,[5],inactive
same,outcome,[6],inactive
same,outcome,[7],inactive
same,outcome,[8],inactive
same,outcome,[9],inactive
same,outcome,[10],inactive
same,outcome,[11],inactive
same,outcome,[12],inactive
same,outcome,[13],inactive
same,outcome,[16],inactive
same,outcome,[17],inactive
same,outcome,[15],inactive
same,outcome,[18],inactive
ClC(c1ccccc1)(c1ccccc1)c1ccccc1,outcome,[1],inactive
same,AC50,[2],2.59 µM (active)
same,outcome,[3],inactive
same,outcome,[4],inactive
same,outcome,[5],inactive
same,outcome,[6],inactive
same,outcome,[7],inactive
same,outcome,[8],inactive
same,outcome,[9],inactive
same,outcome,[10],inactive
same,outcome,[11],inactive
same,outcome,[12],inactive
same,AC50,[13],5.98 µM (active)
same,outcome,[16],inactive
same,outcome,[19],inactive
same,outcome,[15],inactive
Cc1ccc(C)o1,outcome,[1],inactive
same,outcome,[2],inactive
same,outcome,[3],inactive
same,outcome,[4],inactive
same,outcome,[5],inactive
same,outcome,[6],inactive
same,outcome,[7],inactive
same,outcome,[8],inactive
same,outcome,[9],inactive
same,outcome,[10],inactive
same,outcome,[11],inactive
same,outcome,[12],inactive
same,outcome,[13],inactive
same,outcome,[19],inactive
same,outcome,[14],inactive
same,outcome,[15],inactive
same,outcome,[18],inactive
Clc1ccc(C(c2ccccc2Cl)C(Cl)Cl)cc1 (centres undefined),outcome,[1],inactive
same,AC50,[2],1.5 µM (active)
same,AC50,[3],31.9 µM (active)
same,AC50,[4],27.3 µM (active)
same,AC50,[5],182 µM (active)
same,AC50,[6],52.7 µM (active)
same,outcome,[7],inactive
same,AC50,[8],161 µM (active)
same,outcome,[9],inactive
same,AC50,[10],59.9 µM (active)
same,outcome,[12],inactive
same,outcome,[19],inactive
same,outcome,[14],inactive
same,outcome,[15],inactive
Nc1ccc(NCCO)c([N+](=O)[O-])c1,outcome,[1],inactive
same,outcome,[2],inactive
same,outcome,[3],inactive
same,outcome,[4],inactive
same,outcome,[5],inactive
same,outcome,[6],inactive
same,outcome,[7],inactive
same,outcome,[8],inactive
same,outcome,[9],inactive
same,outcome,[10],inactive
same,outcome,[11],inactive
same,outcome,[12],inactive
same,outcome,[17],inactive
same,outcome,[19],inactive
same,outcome,[15],inactive
same,outcome,[18],inactive
[O-]n1ccccc1=S.[O-]n1ccccc1=S.[Zn+2],outcome,[1],inactive
same,outcome,[2],inactive
same,outcome,[3],inactive
same,outcome,[4],inactive
same,outcome,[5],inactive
same,outcome,[6],inactive
same,outcome,[7],inactive
same,outcome,[8],inactive
same,outcome,[9],inactive
same,outcome,[10],inactive
same,outcome,[12],inactive
same,outcome,[13],inactive
same,outcome,[19],inactive
same,outcome,[15],inactive
COCCOC(=O)c1ccccc1C(=O)OCCOC,outcome,[1],inactive
same,AC50,[2],120 µM (active)
same,outcome,[3],inactive
same,outcome,[4],inactive
same,outcome,[5],inactive
same,outcome,[6],inactive
same,outcome,[7],inactive
same,outcome,[8],inactive
same,outcome,[9],inactive
same,outcome,[12],inactive
same,outcome,[13],inactive
same,outcome,[16],inactive
same,outcome,[19],inactive
same,outcome,[14],inactive
same,outcome,[15],inactive
